In PubChem BioAssay AID1159580 (chemical genetic matrix, 2015):
The campaign covered roughly 5,500 compounds. About 2,000 (36%) were called active. Inconclusive results (about 18%) are left out. No stated cut-off is given here; in the data, active means normalized growth mostly below about 0.91 (no sharp cut-off); inconclusive means no clear call, values can overlap the other calls; inactive means mostly above about 0.92. The list shows a part of the results.

Experiment: chemical genetic growth profiling, strain panel (AID 1159580);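 further: tested at 20 µM; growth read once vehicle control cultures reached saturation at 30 °C; 1 = growth at the plate median or of vehicle wells; lower values mean less growth of the strain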
Details: S. cerevisiae deletion strains, growth OD

Measured: normalized growth

COc1ccc(-c2cc(=O)c3c(O)cc(O)c(-c4cc(-c5cc(=O)c6c(O)cc(O)cc6o5)ccc4OC)c3o2)cc1
inactive: locus YAL021C, strain ccr4, active compounds read low 1 | locus YAL026C, strain drs2, active compounds read low 1.01 | locus YAL030W, strain snc1, active compounds read low 0.997 | locus YBL061C, strain skt5, active compounds read low 1.01 | locus YBR009C, strain hhf1, active compounds read low 1.01 | locus YBR021W, strain FUR4, active compounds read low 1.03 | locus YBR023C, strain chs3, active compounds read low 1 | locus YBR171W, strain sec66, active compounds read low 1.02 | locus YBR229C, strain ROT2, active compounds read low 0.998 | locus YBR231C, strain swc5, active compounds read low 1.01 | locus YBR279W, strain paf1, active compounds read low 1.01 | locus YCL011C, strain gbp2, active compounds read low 1 | locus YCL016C, strain dcc1, active compounds read low 1 | locus YCL029C, strain bik1, active compounds read low 1.01 | locus YCL061C, strain MRC1, active compounds read low 1.01 | locus YCL069W, strain vba3, active compounds read low 1.01 | locus YCR088W, strain abp1, active compounds read low 1.02 | locus YDL005C, strain med2, active compounds read low 1.01 | locus YDL035C, strain GPR1, active compounds read low 1.03 | locus YDL040C, strain nat1, active compounds read low 1.01 | locus YDL074C, strain BRE1, active compounds read low 1.05 | locus YDL101C, strain DUN1, active compounds read low 1.01 | locus YDL185W, strain tfp1, active compounds read low 0.997 | locus YDL192W, strain arf1, active compounds read low 1 | locus YDR001C, strain nth1, active compounds read low 1.02 | locus YDR069C, strain doa4, active compounds read low 0.95 | locus YDR101C, strain arx1, active compounds read low 1.02 | locus YDR137W, strain rgp1, active compounds read low 0.997 | locus YDR159W, strain sac3, active compounds read low 1.03 | locus YDR162C, strain NBP2, active compounds read low 0.993 | locus YDR195W, strain ref2 0.993 | locus YDR297W, strain sur2, active compounds read low 0.998 | locus YDR318W, strain mcm21, active compounds read low 1 | locus YDR334W, strain swr1, active compounds read low 0.992 | locus YDR335W, strain msn5, active compounds read low 1.01 | locus YDR388W, active compounds read low 1 | locus YDR392W, strain spt3, active compounds read low 0.998 | locus YDR502C, strain sam2, active compounds read low 1.02 | locus YEL003W, strain gim4, active compounds read low 1 | locus YEL037C, strain rad23, active compounds read low 1.02 | locus YEL061C, strain CIN8 (second series), active compounds read low 1.01 | locus YEL061C, strain CIN8, active compounds read low 1.01 | locus YER015W, strain faa2, active compounds read low 1.01 | locus YER016W, strain bim1, active compounds read low 1.01 | locus YER110C, active compounds read low 1.02 | locus YER111C, strain swi4, active compounds read low 1.03 | locus YER155C, strain BEM2 (second series), active compounds read low 0.995 | locus YER155C, strain BEM2, active compounds read low 1.01 | locus YER167W, strain BCK2, active compounds read low 1.02 | locus YFR010W, strain ubp6, active compounds read low 0.965 | locus YGL078C, strain dbp3, active compounds read low 1.01 | locus YGL167C, strain pmr1, active compounds read low 1.01 | locus YGL173C, strain kem1, active compounds read low 1 | locus YGL227W, strain vid30, active compounds read low 1.02 | locus YGL240W, strain doc1, active compounds read low 1.02 | locus YGL248W, strain PDE1, active compounds read low 0.986 | locus YGL253W, strain hxk2, active compounds read low 1.01 | locus YGR078C, strain PAC10, active compounds read low 1.03 | locus YGR135W, strain pre9, active compounds read low 0.997 | locus YGR252W, strain gcn5, active compounds read low 0.995 | locus YHR013C, strain ard1, active compounds read low 0.993 | locus YHR027C, strain rpn1, active compounds read low 1.01 | locus YHR030C, strain SLT2, active compounds read low 1.02 | locus YHR079C, strain IRE1 (second series), active compounds read low 1.01 | locus YHR094C, strain hxt1, active compounds read low 1.01 | locus YHR129C, strain ARP1, active compounds read low 1.01 | locus YHR142W, strain chs7, active compounds read low 0.998 | locus YHR200W, strain rpn10, active compounds read low 1.01 | locus YIL066C, strain RNR3, active compounds read low 0.993 | locus YIL073C, strain SPO22, active compounds read low 1.03 | locus YIL125W, strain kgd1, active compounds read low 1.01 | locus YIR030C, strain dcg1, active compounds read low 1.01 | locus YJL092W, strain hpr5, active compounds read low 1.02 | locus YJL095W, strain BCK1 (second series), active compounds read low 1.01 | locus YJL095W, strain BCK1, active compounds read low 1.08 | locus YJL115W, strain asf1, active compounds read low 1.01 | locus YJL129C, strain trk1, active compounds read low 1.04 | locus YJL134W, strain LCB3, active compounds read low 1.02 | locus YJL154C, strain vps35, active compounds read low 1.01 | locus YJL164C, strain tpk1, active compounds read low 0.987 | locus YJL166W, strain qcr8, active compounds read low 0.997 | locus YJL168C, strain set2, active compounds read low 1.01 | locus YJL187C, strain SWE1 (second series), active compounds read low 0.993 | locus YJL187C, strain SWE1, active compounds read low 0.99 | locus YJR043C, strain POL32, active compounds read low 1.01 | locus YJR075W, strain HOC1, active compounds read low 1.04 | locus YKL009W, strain mrt4, active compounds read low 1.03 | locus YKL068W, active compounds read low 1.01 | locus YKL085W, strain MDH1 (second series), active compounds read low 1.06 | locus YKL085W, strain MDH1, active compounds read low 1.06 | locus YKL160W, strain elf1, active compounds read low 0.998 | locus YKR001C, strain vps1, active compounds read low 1.01 | locus YKR026C, strain gcn3, active compounds read low 0.998 | locus YKR091W, strain srl3, active compounds read low 1.01 | locus YLL001W, strain dnm1, active compounds read low 1.02 | locus YLL026W, active compounds read low 1.02 | locus YLL041C, strain sdh2, active compounds read low 0.995 | locus YLR027C, strain aat2, active compounds read low 1 | locus YLR039C, strain RIC1, active compounds read low 1.16 | locus YLR058C, strain SHM2, active compounds read low 1 | locus YLR102C, strain apc9, active compounds read low 1.01 | locus YLR221C, strain rsa3, active compounds read low 0.999 | locus YLR258W, strain gsy2, active compounds read low 1.01 | locus YLR262C, strain YPT6 (second series), active compounds read low 1.02 | locus YLR262C, strain YPT6, active compounds read low 1.24 | locus YLR268W, strain sec22, active compounds read low 0.985 | locus YLR320W, strain mms22, active compounds read low 1.01 | locus YLR330W, strain CHS5, active compounds read low 1.03 | locus YLR342W, strain FKS1 (second series), active compounds read low 1.02 | locus YLR342W, strain FKS1, active compounds read low 0.978 | locus YLR357W, strain rsc2, active compounds read low 0.973 | locus YLR370C, strain arc18, active compounds read low 0.997 | locus YLR371W, strain rom2, active compounds read low 1 | locus YLR384C, strain iki3, active compounds read low 1.02 | locus YLR418C, strain cdc73, active compounds read low 1.04 | locus YML016C, strain PPZ1, active compounds read low 0.999 | locus YML032C, strain rad52, active compounds read low 1.01 | locus YML120C, strain ndi1, active compounds read low 1.03 | locus YML124C, strain tub3, active compounds read low 1.01 | locus YMR058W, strain fet3, active compounds read low 0.99 | locus YMR078C, strain ctf18, active compounds read low 1.02 | locus YMR125W, strain sto1, active compounds read low 1.02 | locus YMR129W, active compounds read low 1.01 | locus YMR205C, strain PFK2, active compounds read low 1.02 | locus YMR223W, strain ubp8, active compounds read low 1.01 | locus YMR231W, strain pep5, active compounds read low 1 | locus YMR263W, strain SAP30, active compounds read low 1.03 | locus YMR307W, strain GAS1, active compounds read low 1.13 | locus YNL067W, strain RPL9B, active compounds read low 1.02 | locus YNL071W, strain lat1, active compounds read low 1.01 | locus YNL128W, strain TEP1, active compounds read low 1.03 | locus YNL153C, strain GIM3, active compounds read low 0.98 | locus YNL209W, strain ssb2, active compounds read low 1.01 | locus YNL233W, strain BNI4, active compounds read low 1.04 | locus YNL248C, strain rpa49, active compounds read low 1 | locus YNL250W, strain rad50, active compounds read low 1.01 | locus YNL271C, strain bni1, active compounds read low 1.01 | locus YNL298W, strain CLA4, active compounds read low 1.01 | locus YNL307C, strain MCK1, active compounds read low 1.02 | locus YNL322C, strain KRE1 (second series), active compounds read low 1.02 | locus YNL322C, strain KRE1, active compounds read low 1.01 | locus YNR049C, strain mso1, active compounds read low 1.01 | locus YNR052C, strain pop2, active compounds read low 1.01 | locus YOL006C, strain TOP1, active compounds read low 1.16 | locus YOL012C, strain htz1 0.762 | locus YOL147C, strain pex11, active compounds read low 1.02 | locus YOR001W, strain rrp6, active compounds read low 0.993 | locus YOR061W, strain CKA2, active compounds read low 1 | locus YOR069W, strain VPS5, active compounds read low 1.01 | locus YOR070C, strain gyp1, active compounds read low 1 | locus YOR080W, strain dia2, active compounds read low 1.02 | locus YOR083W, strain WHI5, active compounds read low 1 | locus YOR106W, strain vam3, active compounds read low 0.973 | locus YOR136W, strain idh2, active compounds read low 1.02 | locus YOR144C, strain elg1, active compounds read low 1.01 | locus YOR184W, strain ser1, active compounds read low 1.02 | locus YOR265W, strain rbl2, active compounds read low 1 | locus YOR270C, strain vph1, active compounds read low 0.998 | locus YOR290C, strain snf2, active compounds read low 0.981 | locus YOR316C, strain cot1, active compounds read low 1.01 | locus YPL051W, strain arl3, active compounds read low 0.968 | locus YPL078C, strain atp4, active compounds read low 1.01 | locus YPL106C, strain sse1, active compounds read low 0.983 | locus YPL240C, strain hsp82, active compounds read low 1 | locus YPR119W, strain clb2, active compounds read low 1.01 | locus YPR141C, strain kar3, active compounds read low 1.01 | locus YPR163C, strain tif3, active compounds read low 1.02 | locus YPR167C, strain met16, active compounds read low 1.01 | strain wtn01, active compounds read low 0.998
